# From PubChem BioAssay
# MmCpn inh – blocks the Methanococcus maripaludis chaperonin Mm-Cpn; purified Mm-Cpn ATPase, ADP Transcreener TR-FRET; Potency, µM (highest dose often 76.9 µM), actives largely listed as inhibitors; 0.031% of 330,000 active; active = well fitted inhibition curve with a large enough effect; inconclusive = small, poorly fitted or top-dose-only effect; also: nearly all actives have a fitted effect of over 80% in size
#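 Reaction buffer contained 30 mM Tris pH 7.4, 100 mM KCl, 5 mM MgCl2 and 1 mM DTT. Mm-CPN (25 nM final) hydrolysed 10 uM ATP over 30 min at 37°C; ADP was read by HTRF.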
# TSHR antagonist – antagonists of human thyroid stimulating hormone receptor; TSHR-expressing cells, TSH-stimulated cAMP HTRF, 2 h; active compounds read low; activity change, negative = inhibition, % at 11.5 µM; 0.2% of 330,000 active;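 active = activity change below a set negative limit, meaning inhibition stronger than a set level, cut at about -70% in these data; inconclusive = activity change between two set negative limits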
# Target sequence (P16473 whole entry, looked up): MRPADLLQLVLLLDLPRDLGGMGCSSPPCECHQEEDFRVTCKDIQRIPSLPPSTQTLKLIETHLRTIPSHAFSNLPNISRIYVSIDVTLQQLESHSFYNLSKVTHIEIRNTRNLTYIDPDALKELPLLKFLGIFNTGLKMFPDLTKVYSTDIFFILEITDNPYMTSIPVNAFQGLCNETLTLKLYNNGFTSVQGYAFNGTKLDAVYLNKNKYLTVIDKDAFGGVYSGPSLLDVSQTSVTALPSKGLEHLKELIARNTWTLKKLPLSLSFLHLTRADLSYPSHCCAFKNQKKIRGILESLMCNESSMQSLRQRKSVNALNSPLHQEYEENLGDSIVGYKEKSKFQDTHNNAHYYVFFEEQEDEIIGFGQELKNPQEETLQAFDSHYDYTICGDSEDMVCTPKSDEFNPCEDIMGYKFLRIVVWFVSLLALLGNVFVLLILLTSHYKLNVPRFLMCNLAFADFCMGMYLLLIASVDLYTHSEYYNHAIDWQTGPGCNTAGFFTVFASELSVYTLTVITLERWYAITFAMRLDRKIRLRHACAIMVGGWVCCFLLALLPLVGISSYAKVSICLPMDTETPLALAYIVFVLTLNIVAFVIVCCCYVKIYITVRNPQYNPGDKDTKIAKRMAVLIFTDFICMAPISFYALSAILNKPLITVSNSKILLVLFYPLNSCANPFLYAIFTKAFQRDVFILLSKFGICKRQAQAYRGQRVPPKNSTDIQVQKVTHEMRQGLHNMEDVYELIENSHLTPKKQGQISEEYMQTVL
#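 Freshly harvested TSHR cells receive pin-tooled compound, then EC80 TSH at 4nM final. After 2 hours at 37 deg C, antibody in lysis buffer and cAMP-d2 are added; 30 minutes at ambient temperature precede the HTRF read.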
# gsp ag – gsp mutant agonism. gsp mutant cells, cAMP HTRF, 30 min. Potency, µM (highest dose often 76.9 µM), most hits filed as activators. 0.13% of 340,000 active. AID 624287; active = well fitted activation curve with a large enough effect; inconclusive = small, poorly fitted or top-dose-only effect, or another doubt; inactive = no such curve, though single readings can be large or run the other way; cell line not stated here;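 also: phosphodiesterase inhibitor Ro 20-1724 added with compounds to block cAMP breakdown; nearly all actives have a fitted effect of over 60% in size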
#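 Cells in DMEM/10% FBS with G418 were pretreated with compounds in DMSO plus […] (300 uM stock) for 30 min at 37C. cAMP was measured by HTRF (cAMP-d2 plus anti-cAMP antibody-K) after 30 min at room temperature.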
# gsp antagonist – antagonists of gsp mutant (McCune-Albright syndrome) | 0.4% of 340,000 active | Potency, µM (top dose mostly 76.9 µM), hits mostly inhibitors | gsp-mutant cells, cAMP HTRF, 30 min; calls by dose curve; cell line not stated here;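 also: intracellular cAMP measured with PDE inhibitor Ro 20-1724 present during compound exposure; nearly all actives have a fitted effect of over 65% in size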
#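 Measurement of cellular cAMP by homogeneous time-resolved fluorescence following a 30 min compound exposure at 37C. The PDE inhibitor […] was present throughout; the assay buffer was DPBS with 0.05% BSA and 0.005% Tween 20.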
# CCT chaperon mod – modulators of cytosolic chaperonin (CCT/TRiC) activity | purified chaperonin ATPase assay, HTRF ADP detection, 30 min | activity change, % (no concentration beside the values), hits read low | 0.3% of 360,000 active; in the data active = activity change below about -30%
#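 TRiC at 40 or 20 nM final (batch-dependent) in 30 mM Tris pH 7.4, 100 mM KCl, 5 mM MgCl2, 1 mM DTT, with compound at single 76 uM and 10 uM ATP, 30 min at 37 deg C. ADP detected by HTRF Transcreener, 665/615 ratio.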
# uPA surface inh – blocks generation of uPA at the cell surface; Potency, µM (series often up to 38.3 µM), hits mostly inhibitors; cell surface uPA generation assay, qHTS; 0.31% of 330,000 active; active = well fitted inhibition curve with a large enough effect; inconclusive = small, poorly fitted or top-dose-only effect; inactive = no such curve, though single readings can be large or run the other way; tested in mouse RAW 264.7 cells; also: nearly all actives have a fitted effect of over 55% in size
# Numbers stand for hits; . = inactive; ? = inconclusive; / = not tested or not shown; [ ] = dose if it differs, or a comment. Compounds with a hit are over-represented: about 1.2% of the library has one in this group of screens.
SMILES,MmCpn inh,TSHR antagonist,gsp ag,gsp antagonist,CCT chaperon mod,uPA surface inh
COc1cccc(C(=O)Nc2c(C)n[nH]c2C)c1,.,.,.,.,-75,.
O=C(O)c1ccc(NC2=C/C(=N/S(=O)(=O)c3ccccc3)c3ccccc3C2=O)cc1,.,-74,?,.,.,.
COC(=O)c1sccc1NC(=O)CNC(=O)c1ccccc1,.,.,.[15.4 µM],.,-76,.
O=C(OCc1c(F)cccc1Cl)c1cnccn1,.,.,?,.,-40,.
COc1nc(NCc2cccnc2)nc(OC)n1,.,.,.,.,.,/
Cc1ccc(NC(=O)CN2C(=O)NC(C)(c3ccccc3)C2=O)c(C)c1 (centres undefined),.,.,.[15.4 µM],.,-60.0,.
O=C(c1ccc(N2CCN(C(=O)c3ccc(F)cc3F)CC2)cc1)c1cccc(F)c1,.,.,.,35µM,.,.
CCc1cccc(C)c1NC(=O)CSc1nc2ccc(N3C(=O)c4ccccc4C3=O)cc2s1,.,.,.,.,.,.
COc1ccc2nc(SCC(=O)Nc3cc(C)on3)c(C#N)cc2c1,.,.,.,?,.,.
CCn1c(C)c(C)c2cc(C(=O)NCCN3CCOCC3)ccc21,.,.,.,.,-39.9,.
COC(=O)c1ccccc1N1C(=O)C2C(C1=O)C1C=CC2C12CC2 (centres undefined),.,.,.,.,.,/
CC(=O)N/N=C(\C)CC(=O)Nc1cccc2c1CCCC2,?,.,.[15.4 µM],.,.,.
N#Cc1c(NC(=O)C2CC(c3ccccc3Cl)=NO2)sc2c1CCC2 (centres undefined),.,.,.,.,-92,.
COc1ccc(C)cc1NC(=O)C(OC(=O)C1=NNC(=O)CC1)c1ccccc1 (centres undefined),.,.,?,.,.,.
COC(=O)C1=C(Cn2cnc3ccccc32)NC(=O)NC1c1cc(C)ccc1C (centres undefined),.,.,.,.,.,.
COc1cc(C(=O)OC(C)C(=O)N2CCc3ccccc3C2)ccc1OCC(=O)N1CCOCC1 (centres undefined),.,.,.,.,.,.
CN(Cc1ccccc1)C(=O)c1cc2ccccc2o1,.,.,.,.,.,.
COc1ccc(/C=N/NC(=O)c2cc(C)oc2C)cc1OCc1ccccc1,.,.,.,12.6µM,.,.
Cc1noc(C)c1COC(=O)c1ccc(N(C)C)cc1,.,.,.,.,.,.
O=C(Nc1ccc(-n2cccc2)cc1)C1CC1,.,.,.[15.4 µM],11µM,.,.
COC(=O)c1ccc(NC(=O)c2ccc3c(c2)C(=O)N(Cc2cccnc2)C3=O)cc1,.,.,.,40µM,.,.
CCN(CC)CCCNc1ccc2ncn3c4ccc(O)cc4c(=O)c1c23,/,/,11µM,?,.,.
C[C@@H](CO)NC(=O)c1ccc2c3n(nc2c1)-c1ccc(Cl)cc1CO3,.,.,/,.,.,4.5µM
CCN1C(=O)c2ccccc2Sc2ccc(C(=O)NCCCN3CCOCC3)cc21,.,.,.[15.4 µM],.,.,.
COc1ccc(-c2nnc3sc(-c4ccccc4OC)nn23)cc1,.,.,.,.,.,/
SMILES,MmCpn inh,TSHR antagonist,gsp ag,gsp antagonist,CCT chaperon mod,uPA surface inh
CCCCN(C(=O)CNC(=O)c1cccs1)C(C(=O)NC1CCCCC1)c1cccnc1 (centres undefined),.,.,.,.,.,.
CCc1ccccc1NC(=O)CNC(=O)CNC(=O)c1cccs1,.,.,.,.,.,.
COc1ccc(C(=O)N(CCc2ccccc2)Cc2ccccc2)cc1S(=O)(=O)N1CCOCC1,.,.,.,.,.,.
COc1cc(OC)cc(C(=O)NNC(=O)c2ccccn2)c1,.,.,.[15.4 µM],.,.,.
CC(C)N1CC(C(=O)Nc2ccc(Cl)c(Cl)c2)CC1=O (centres undefined),.,.,.,.,.,.
COc1ccc(/C=C2\CCc3c2nc2ccccc2c3C(=O)O)cc1OC,.,.,?,.,.,3.5µM
Cc1ccc(C23CC4CC(CC(C(=O)N5CCN(C)CC5)(C4)C2)C3)cc1,.,.,.,.,.,.
CC(=O)Nc1ccc(S(=O)(=O)Nc2c(NC3CCCCC3)c3ccccc3oc2=O)cc1,.,-89.2,.,.,.,.
COC(=O)Nc1sc2c(c1C(N)=O)CCCCCC2,.,.,?,.,.,.
COC(=O)/C=C1\N/C(=N\c2nc(C)cc(C)n2)N(c2ccccc2)C1=O,.,.,.[15.4 µM],.,-38.1,.
O=C(NCc1cccnc1)c1cc(-c2ccccc2)on1,.,.,.,.,.,.
C=CCn1c(SCC(=O)O)nnc1-c1ccc(C(C)(C)C)cc1,.,.,.,.,-31,.
Cc1ccc(O)c(N)c1,.,.,/,.,.,2.8µM
COc1ccc(OC)c(S(=O)(=O)N2CCN(CC(O)COc3ccccc3)CC2)c1 (centres undefined),.,.,.[15.4 µM],.,.,.
O=C(COc1c(Br)cc(Br)c2cccnc12)N1CCCCC1,.,.,6.3µM,.,.,.
Cc1nn(-c2ccccc2)c(N2CCCC2)c1C=O,.,.,.,.,.,.
CC1(C)CC(=O)C2=C(C1)c1c(ccc3ccccc13)NC2c1cc([N+](=O)[O-])cc([N+](=O)[O-])c1O (centres undefined),.,.,.[15.4 µM],32µM,.,.
CCOC(=O)C1(Cc2ccccc2C)CCCN(C(=O)c2ccc3nccnc3c2)C1 (centres undefined),.,.,.[15.4 µM],.,.,.
Cc1ccccc1OCCCSc1nc2ccccc2[nH]1,?,.,.[15.4 µM],.,.,.
CCC(=O)N(CCC(c1ccco1)c1ccccc1OC)Cc1cccs1 (centres undefined),.,.,.,?,.,.
Cc1ccc(S(=O)(=O)n2cc(-c3ccccc3)c3ccccc32)cc1,.,.,.,.,-31,1.1µM
CCOC(=O)Cn1nnc(-c2ccccc2)n1,.,.,.,.,.,.
CC(=O)N(CCC(c1ccccc1)c1ccco1)Cc1cccs1 (centres undefined),?,-91,.,.,.,.
C(=N\N1CCN(Cc2cccc3ccccc23)CC1)/c1cccnc1,.,-81.8,?,.,.,/
Cc1cc(S(=O)(=O)Nc2c(NC3CCCCC3)c3ccccc3oc2=O)ccc1F,.,.,.,?,.,.
O=C(OCc1cccc([N+](=O)[O-])c1)c1cnccn1,.,.,5.6µM,.,.,.
CC1CCN(C(=O)COC(=O)CCCN2C(=O)c3cccc4cccc(c34)C2=O)CC1,.,.,?,.,-94,.
CC1CCN(C(=O)c2[nH]cnc2C(=O)NCCCCCNC(=O)OC(C)(C)C)CC1,.,.,/,.,.,.
Cc1csc(C(C#N)C(=O)c2cc3ccccc3o2)n1 (centres undefined),.,.,.,25µM,.,?
